Assay results reported in PubChem BioAssay AID686978 (National Center for Advancing Translational Sciences (NCATS), 2013).
Hit rate of the full screen: of about 420,000 compounds, about 64,000 (15%) were called active. Roughly 27% stayed inconclusive and do not appear here. The call rests on the fitted dose curve; in most records, active means well fitted inhibition curve with a large enough effect; inconclusive means small, poorly fitted or top-dose-only effect; inactive means flat fitted curve, though single readings scatter. A selection follows. Entries that show only a call come without a potency.

Test: qHTS for Inhibitors of human tyrosyl-DNA phosphodiesterase 1 (TDP1): qHTS in cells in absence of CPT; further: nearly all actives have a fitted effect of over 55% in size
Details: DT40 Tdp1-/- hTDP1 cells, no CPT, ATP luminescence, 48 h; activity change, negative = growth inhibition: at 46.2 µM (top of the series)
Summary of the method: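 DT40 Tdp1-/-;hTDP1 cells, no CPT (DMSO vehicle only), 400 cells/well; compounds pin-transferred; ≥48 hr, 37 °C; CellTiter-Glo 30 min RT dark, luminescence read.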
Potency means the concentration at half of the fitted maximal effect.

Compound	Potency
COc1cccc(-c2cnc(OC(C)(C)C)nc2OC(C)(C)C)c1	inactive
O=C(Nc1ccc2oc(-c3ccc4ccccc4c3)nc2c1)c1cccs1	23.1 µM (active)
OCCC1CN(Cc2ccc3nsnc3c2)CCN1C1CCCC1 (configuration not stated)	inactive
COCCN(CC(=O)Nc1ccccc1C)S(=O)(=O)c1ccc(S(=O)(=O)N2CCCC2)cc1	inactive
Cc1nc(-c2ccc(Cl)cc2)sc1C1(C)CC(c2ccccc2F)=NO1 (configuration not stated)	inactive
CCOC(=O)N1CCN(C(=O)c2cnc3n(c2=O)CCS3)CC1	inactive
O=c1c2ccccc2cnn1Cc1n[nH]c(=S)n1-c1ccccc1F	inactive
O=C(CSc1ccccc1)Nc1nnc(/C=C/c2ccccc2)s1	inactive
O=C(Nc1cccc(S(=O)(=O)Nc2ccc(Cl)cc2)c1)c1ccc2c(c1)OCCO2	10.3 µM (active)
COc1ccc(S(=O)(=O)Nc2cccnc2)c(Cl)c1Cl	inactive
Cc1nc2ccc(S(=O)(=O)NCC(=O)NCCN3CCCCC3C)cc2s1 (configuration not stated)	inactive
Cc1cccc(C)c1NC(=O)COC(=O)c1ccccc1O	inactive
CN(CC(O)COc1ccc(S(=O)(=O)N2CCOCC2)cc1Cl)C1CCCCC1 (configuration not stated)	inactive
Cc1ccsc1-c1cc(C(=O)O)c2c(ccc3ccccc32)n1	inactive
Cc1cccc(C(=O)Nc2ccccc2C(=O)NCc2cccnc2)c1	inactive
CCN(CC)C(=O)[C@H]1C[C@H](CC(=O)NCC23CC4CC(CC(C4)C2)C3)C(=O)N2CCc3c([nH]c4cc(CCC(=O)N(C)C)ccc34)[C@]12C	18.4 µM (active)
COCc1cc(=O)[nH]c2cc(NC(=O)C(F)(F)F)c(C)cc12	inactive
CCN(CC)S(=O)(=O)c1ccc(N2CCOCC2)c(NC(=O)c2ccc(=O)n(C)n2)c1	inactive
O=C(C(=O)N1CCN(c2ccccc2)CC1)c1ccc2c(c1)OCO2	inactive
C[C@]12C=CC(=O)C=C1CC[C@@H]1[C@@H]2C(=O)C[C@@]2(C)[C@H]1CC[C@]2(O)C(=O)CO	inactive
CCc1ccc(NC(=O)c2ccc(Cn3cc([N+](=O)[O-])cn3)cc2)cc1	inactive
COc1cc2c(cc1OC)C(c1ccc(C)o1)CC(=O)N2 (configuration not stated)	inactive
O=C1OC(NC(=O)c2ccccc2)C(N2CCOCC2)=C1Cl (configuration not stated)	inactive
Cc1ccc(CNC(=O)Cn2cnc(S(=O)(=O)N3CCCCC3)c2)o1	inactive
COC(=O)C1=CO[C@@H](O[C@@H]2O[C@H](CO)[C@@H](O)[C@H](O)[C@H]2O)C2C1C[C@H](O)[C@@H]2C (some centres not stated)	inactive

Compound	Potency
CCCc1nc2oc3c(=O)[nH]cnc3c2c2c1COC(C)(C)C2	inactive
CCN(CC)S(=O)(=O)c1ccc(OC)c(NC(=O)CCc2c(C)noc2C)c1	inactive
COc1cccc(NC(=S)NCCCN2CCOCC2)c1	inactive
COc1cc(OC)cc(C(=O)NNC(=O)Cc2cccs2)c1	inactive
COc1cccc(NC(=O)COC(=O)CCOc2ccccc2OC)c1	inactive
CCCCN(CC)CCCNC(=O)CS(=O)(=O)Cc1nc(-c2cccc(OC)c2)oc1C	inactive
COc1ccc(-c2nc3cnc(N(C)C)nc3n(Cc3cccs3)c2=O)cc1	inactive
COc1ccccc1N1CCN(c2nc(C)cc(=O)[nH]2)CC1	inactive
Cc1ccc(C(=O)NNC(=O)CSc2nnc3ccccn23)cc1	inactive
CCOc1ccc(CNC(=O)Cn2cc3c(n2)-c2c(oc(C(=O)N4CCCC4)c2C)CC3)cc1	20.6 µM (active)
COc1ccc(CNC(=O)COC(=O)C(CCSC)N2C(=O)c3ccccc3C2=O)cc1 (configuration not stated)	inactive
N#Cc1ccc(-c2ccc(F)cc2)nc1Sc1ccccc1	inactive
COc1cc(OC)c(C(=O)Nc2ccc(N(C)C)cc2)cc1OC	inactive
Cc1ccc(S(=O)(=O)N2CCN(C(=O)COC(=O)c3c(C)noc3C)CC2)c(C)c1	inactive
CC(C)(C)OC(=O)N1CCC(C(=O)Nc2cccc(C(=O)NCCc3ccccc3)c2)CC1	14.6 µM (active)
CC(=O)NS(=O)(=O)c1ccc(NC(=S)NC(=O)C(C)(C)C)cc1	inactive
N#CCSc1nc(-c2ccccc2)nc2ccc(F)cc12	inactive
COc1cc(/C=C/C(=O)O)cc(S(=O)(=O)Nc2ccccc2SC)c1OC	inactive
Cc1nc2ccc(C(=O)N3CCSCC3)cc2s1	inactive
Cc1ccccc1CNC(=O)C(=O)NCC(c1cccs1)S(=O)(=O)c1cccs1 (configuration not stated)	14.6 µM (active)
CC(C)N(C(=O)Cn1c(SCC(=O)N2CCN(c3ccccc3)CC2)nc2ccccc21)C(C)C	inactive
CCCN(CCC)CCCNC(=O)CNC(=O)c1nn(-c2ccc(OC)cc2)c(=O)c2ccccc12	inactive
Cc1cc(/C=N/n2cnnc2)c(C)n1-c1cccc(C(=O)O)c1	inactive
O=C1c2cccc3c([N+](=O)[O-])ccc(c23)C(=O)N1CC1CCCO1 (configuration not stated)	5.8 µM (active)
Cc1ccc(Nc2nc(Cl)c(C=O)s2)cc1	23.1 µM (active)

Compound	Potency
COc1ccc(S(=O)(=O)N(C)CC(=O)NCCCN2CCOCC2)cc1Cl	inactive
O=C(/C=C\NCC(=O)c1ccccc1)c1ccccc1	inactive
O=c1c2ccccc2nc2n1C(CSCc1cccc(C(F)(F)F)c1)CS2 (configuration not stated)	3.66 µM (active)
O=C(COc1ccc2c(c1)CCC2)N1CCN(c2ccc(F)cc2)CC1	inactive
Cc1cc(Oc2ccc(Cl)cc2)nc(SCC(=O)c2ccccc2)n1	23.1 µM (active)
Cc1nnc(NC(=O)CSc2nccn2-c2cccc(C)c2C)s1	3.26 µM (active)
CC(C)(C)N1C(=O)[C@H]2[C@@H](c3ccc(Br)cc3)N3C(=O)N(c4cccc(Cl)c4)C(=O)[C@@]3(C)[C@H]2C1=O	inactive
CSc1ccccc1NC(=O)CN(C)CC(=O)Nc1cccc(Br)c1	23.1 µM (active)
CSCCC(NC(=O)COc1ccccc1)C(=O)N(C)CC(=O)Nc1ccc(C)cc1 (configuration not stated)	inactive
Cc1cc(O)c(C(c2ccccc2)N2CCN(c3ccccc3F)CC2)c(=O)n1Cc1ccco1 (configuration not stated)	inactive
CCCCN1C(=O)/C(=C(/C#N)C(N)=O)c2ccccc21	inactive
CCOc1ccccc1CN1CCN(C2CCC2)CC1CCO (configuration not stated)	inactive
CC(CN1CCCCC1)c1ccccc1 (configuration not stated)	inactive
NC(N)=Nc1nc(-c2ccccc2)c2cc(Cl)ccc2n1	16.4 µM (active)
OC(COc1ccc(CN2CCSCC2)cc1)CN1CCCCC1 (configuration not stated)	inactive
CC(=O)Nc1cccc(-c2ccnc3c2CC(C)(C(=O)NCc2ccco2)O3)c1 (configuration not stated)	2.91 µM (active)
O=C(CN1C(=O)c2ccccc2S1(=O)=O)NC1CCCCC1	inactive
O=C(c1ccc(O)cc1)c1ccc(C(=O)O)c(C(=O)O)c1	inactive
Cc1ccc(NC(=O)CSc2nc(=O)n(CCN(C)C)c3c2CCCC3)c(C)c1	inactive
COc1ccc2c(c1)SC(C)CC2=O (configuration not stated)	inactive
COc1cccc(NC(=O)CSc2nnc(-c3cccnc3)o2)c1	inactive
Cc1cccc(OCCC(=O)Nc2ccccc2C(N)=O)c1	11.6 µM (active)
Brc1ccccc1/C=N/Nc1nc2ccccc2o1	inactive
CC(=O)Nc1cccc([N+](=O)[O-])c1	inactive
C[C@@H]1C(c2ccc(F)cc2)=NN(c2ccc(Br)cc2)[C@H]1C(=O)N1CCOC1=O	20.6 µM (active)

Compound	Potency
CCN1CCN(c2c(Cl)cccc2NC(=O)c2ccc(Br)o2)CC1	16.4 µM (active)
CCn1cc(C(=O)NCCC(=O)NCCO)c(=O)c2cc3c(cc21)OCO3	inactive
CCc1cccc(C)c1N(C(=O)Cn1c(CO)nc2ccccc21)C(C)COC (configuration not stated)	inactive
O=C(Nc1ccc(F)cc1)C1CCCN(S(=O)(=O)c2ccc(-n3cnnn3)cc2)C1 (configuration not stated)	inactive
CCOC(=O)C1=CN(Cc2ccc(Br)cc2)S(=O)(=O)N(C)C1C (configuration not stated)	inactive
CCOc1ccc(N(CC(=O)Nc2ccccc2F)S(=O)(=O)c2c(C)[nH]c(=O)[nH]c2=O)cc1	inactive
Cc1cc(NC(=O)c2cccc(Cl)c2)ccc1-c1cc2ccccc2oc1=O	23.1 µM (active)
O=S(=O)(c1ccc(F)cc1)N1CCN(Cc2ccccc2C(F)(F)F)CC1	inactive
COc1ccc(C(=O)CCC(=O)Nc2cccnc2)c(OC)c1	inactive
Nn1c(SCC(=O)NC2CCCC2)nnc1-c1ccccc1F	inactive
Cc1nc2sc(C(c3ccco3)N3CCC4(CC3)OCCO4)c(O)n2n1 (configuration not stated)	inactive
COc1cccc(COc2ccc(N(C)S(=O)(=O)c3ccccc3)cc2)c1	16.4 µM (active)
CCOc1ccc(CNC(=O)c2cc(=O)[nH]c3ccc(S(=O)(=O)N4CCCCC4)cc23)cc1	inactive
O=C(CSc1nnnn1-c1ccccc1)NCc1ccco1	inactive
COC(=O)C1CCN(C(=O)COC(=O)c2cc(S(=O)(=O)N3CCOCC3)ccc2C)CC1	inactive
NC(=O)CSc1c[nH]c2ccccc12	inactive
O=C(O)CC(CC(=O)N1CCOCC1)c1ccccc1 (configuration not stated)	inactive
Cc1cccc(/C=N/NC(=O)CNc2cccc3ccccc23)n1	13 µM (active)
Cc1ccccc1NC(=O)c1cc(S(=O)(=O)Nc2cccc(C(=O)O)c2)ccc1Cl	inactive
CC(C)C[C@H](NC(=O)N1CCn2c1nc1ccccc12)C(=O)NC1CC1	inactive
CCOC(=O)CCCCCC(=O)Nc1ccc2c(c1)CC(=O)N([C@@H](C)CO)C[C@H](C)[C@@H](CN(C)Cc1ccccc1)O2	inactive
CN(c1ccc(O)cc1)c1nc(-c2cccnc2)cs1	inactive
